# According to PubChem BioAssay (EPA / NIEHS):
# The source made the active and inactive calls. The calls were made as follows: active = hit-call score of the fitted dose curve at least 0.9, where 1 is the maximum; inactive = score below 0.9.
# Test: CEETOX_H295R_MTT_cell_viability: Viability Assessment in the CeeTox HT-H295R MTT Assay (AID 2283718)
# Method in brief: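 MTT reduction (0.5 mg/ml, 4 h at 37 C; absorbance at 570 and 650 nm) gave viability as background-corrected percent change versus controls. H295R cells had 48 h forskolin (10 uM) prestimulation, then 48 h chemical exposure at 0.1% DMSO.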
row,SMILES,outcome
1,O=S1OC[C@@H]2[C@H](CO1)[C@]1(Cl)C(Cl)=C(Cl)[C@@]2(Cl)C1(Cl)Cl (stereo partly specified),inactive
2,COc1ccc(N)cc1,inactive
3,Cc1cc(C(C)(C)c2ccc(O)c(C)c2)ccc1O,inactive
4,CCOP(=O)(OCC)OC(=CCl)c1ccc(Cl)cc1Cl,inactive
5,OC(Cc1ccccc1Cl)(Cn1[nH]cnc1=S)C1(Cl)CC1 (stereo unspecified),inactive
6,C[C@]12CC[C@@H](O)C[C@@H]1CC[C@@H]1[C@@H]2CC[C@]2(C)C(=O)CC[C@@H]12,inactive
7,Cc1cc(Cl)ccc1N,inactive
8,CCC[CH2][Sn]([Cl])([Cl])[CH2]CCC,inactive
9,CC(C)(COCC1CO1)COCC1CO1 (stereo unspecified),inactive
10,CCCCCCCCCCCCN(C)C,inactive
11,COC(=O)Nc1cccc(OC(=O)Nc2cccc(C)c2)c1,inactive
